According to PubChem BioAssay (NCI):
The panel holds about 83,000 compounds, 20% with a hit somewhere; the sample as a whole holds those more often.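 Negative percent growth values reflect cell death: -40 means 40% of the cells present at the start died, and -100 means all died.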 Unmarked numbers belong to inactive results. Active and inactive are the calls of the source. The calls were made as follows: active = growth percent below 10; inactive = the rest.

Assays:
Test in all cases: NCI-60 one-dose screen, 48 h (100 = growth as untreated, 0 = no growth, -100 = all killed)
Conditions in all cases: 10 µM unless noted
HCT-15 colon = test system: HCT-15 colon
HT29 colon = test system: HT29 colon
SNB-75 CNS = test system: SNB-75 CNS
SNB-19 CNS = test system: SNB-19 CNS
U251 CNS = test system: U251 CNS
PC-3 prostate = test system: PC-3 prostate
SK-MEL-5 melanoma = test system: SK-MEL-5 melanoma
UACC-62 melanoma = test system: UACC-62 melanoma
LOX IMVI melanoma = test system: LOX IMVI melanoma
SK-MEL-28 melanoma = test system: SK-MEL-28 melanoma

SMILES	growth (HCT-15 colon)	growth (HT29 colon)	growth (SNB-75 CNS)	growth (SNB-19 CNS)	growth (U251 CNS)	growth (PC-3 prostate)	growth (SK-MEL-5 melanoma)	growth (UACC-62 melanoma)	growth (LOX IMVI melanoma)	growth (SK-MEL-28 melanoma)
Cc1ncc(C(=O)Nc2ccc(CN3CCN(C)CC3)c(C(F)(F)F)c2)cc1C#Cc1ccc(N)nc1	6.59% (active)	18.1%	-57.3% (active)	26.9%	17.6%	10.9%	-100% (active)	-70.2% (active)	-94.9% (active)	-46.2% (active)
CSc1ncccc1C(=O)OCC(=O)Nc1oc(C)c2c(C)n[nH]c(=O)c12	103%	116%	85.3%	101%	102%	84.8%	103%	94.4%	94.5%	109%
CCc1cccc2c1S/C(=C/c1ccc(OC)cc1)C2=O	28.1%	84.5%	26.6%	45.2%	41.7%	33.9%	57.2%	31.2%	40.3%	59.3%
O=c1c2cccc(F)c2sc2c(NCCCNCCO)nc3ccccc3c12	11.4%	-39.8% (active)	45.5%	44.1%	38.8%	38.3%	71.7%	59.8%	-86.6% (active)	64.2%
COc1ccc2c(c1)C(C)Cc1c(ncnc1-n1c(C)nc3ccccc31)N2C (stereo not given)	22.8%	7.08% (active)	-4.89% (active)	32.3%	25.6%	16.2%	20%	23.3%	25.7%	66.4%
COc1ccc([C@H]2c3cc(OC)c(OC)cc3C=C(C=O)C2CO)cc1OC (stereo not given in full)	43.1%	19%	15.8%	50.9%	36.2%	29%	24.6%	33.9%	46.3%	55.3%
CCOC(=O)C1=C(N)Oc2c(sc3c(C)cccc23)C1c1ccc(OC)cc1 (stereo not given)	21.7%	84.7%	-3.57% (active)	28.8%	26.6%	28.7%	52.5%	17%	32.3%	46.5%
O=C(N/N=C/[C@H](O)[C@@H](O)[C@@H](O)[C@H](O)CO)c1ccc(NC(=O)c2cccnc2)cc1	105%	111%	92.6%	97.4%	102%	102%	104%	95.5%	104%	111%
CCCCCCn1c(-c2ccc(C(=O)O/N=C(\N)c3ccc4c(c3)OCO4)cc2)nc(-c2ccccc2)c1-c1ccccc1	7.82% (active)	36.3%	-6.91% (active)	55.3%	8.25% (active)	23.2%	62%	48.1%	-95.1% (active)	59.1%
CCCCN(C)N=Nc1ccc(C(N)=O)cc1	114%	107%	97.3%	105%	108%	103%	108%	98.7%	107%	104%
CCN1C(=O)N(CC)C2Nn3c(s/c(=C\c4ccc([N+](=O)[O-])cc4)c3=O)=NC21 (stereo not given)	61.6%	109%	82%	89.3%	80.3%	16%	93.4%	75.6%	94.2%	78.4%
CCCCn1c(=O)c(-c2cc(-c3ccc(Cl)cc3)nc(-c3ccc(Cl)cc3)c2)cc2ccc(Cl)cc21	105%	109%	86.4%	96.1%	101%	94.6%	104%	95.4%	98.1%	106%
Cc1ccc(-c2nc(N3CCN(C(=O)Nc4ccc(Cl)c(C(F)(F)F)c4)CC3)c3ccccc3n2)cc1	70.3%	75.2%	66.2%	86%	79.6%	49.6%	84.3%	70%	65.4%	89.2%
COC1=C(C)C(=O)c2c(c(CCCl)c3n2CCC3O)C1=O (stereo not given)	2.73% (active)	-4.05% (active)	-45.3% (active)	2.57% (active)	-3.61% (active)	-2.49% (active)	-51% (active)	-60.5% (active)	-23.5% (active)	-27.7% (active)
NCCCNc1nc2ccccc2c2c(=O)c3cc(OC(F)(F)F)ccc3sc12	-78.1% (active)	-32.9% (active)	58.6%	7.57% (active)	-63% (active)	42.9%	59.9%	88.9%	-97.3% (active)	84.7%
CN1C(=O)N(C)C2Nn3c(s/c(=C\c4ccccc4)c3=O)=NC21 (stereo not given)	93.1%	106%	71.4%	95.6%	96.2%	101%	101%	90.9%	92.6%	105%
O=C(Oc1cccc2ccccc12)Oc1cccc2ccccc12	106%	118%	94.6%	103%	103%	71.6%	106%	103%	99.2%	118%
CCOC(=O)C1=C(N)Oc2c(sc3c(C)cccc23)C1c1ccc(F)cc1 (stereo not given)	6.3% (active)	2.47% (active)	-4.15% (active)	26.3%	19.4%	12%	16.3%	17.4%	14%	56.8%
COc1cccc2nc3n(c12)C(c1c(F)cccc1F)SC3 (stereo not given)	101%	100%	96%	101%	92.5%	80.6%	86%	77.5%	93.1%	112%
COc1cccc(OC)c1C(=O)N[C@@H]1C(=O)N2[C@@H]1SC(C)(C)[C@@H]2C(=O)O	108%	98.9%	98.9%	107%	106%	86.3%	105%	109%	100%	105%
COc1cc(C(=O)c2cc(C)c3[nH]c4ccc(O)cc4c3c2C)cc(OC)c1OC	8.88% (active)	14.5%	37.3%	54.1%	11.5%	24.9%	-49.4% (active)	59.8%	13%	55.7%
Cc1c(C(=O)N[C@@H](Cc2ccccc2)C(=O)C(=O)NCc2ccc(F)cc2)[nH]c2ccccc2c1=O	96.2%	101%	88.5%	96.9%	101%	86.5%	98.7%	91.7%	99.9%	100%
CCOC(=O)CCN(C(=O)Nc1ccccc1)C1CCCCC1	119%	114%	83.5%	110%	118%	119%	99.2%	106%	118%	131%
O=S(=O)(Nc1ccc(-c2nc(-c3cccc(OCCN4CCOCC4)c3)c(-c3ccnc(Br)c3)[nH]2)cc1)c1ccccc1	8.1% (active)	2.67% (active)	6.55% (active)	48.2%	35.2%	15.9%	37.5%	28.7%	3.47% (active)	38.7%
CCOC(=O)c1sc2ncc(-c3ccc(OC)cc3)n2c1C	90.2%	102%	92%	92.4%	105%	92.1%	94.3%	78.6%	93.4%	106%
COc1ccc(NC(=O)n2nc(/C=C\c3ccc(O)c(OC)c3)cc2/C=C\c2ccc(O)c(OC)c2)cc1	13.2%	31.3%	32.6%	38.9%	26%	28.4%	9.04% (active)	25.5%	27.6%	34.5%
CCCCOc1nc2c(C)cccc2cc1-c1cc(-c2ccc(Cl)cc2)nc(-c2ccc(Cl)cc2)c1	103%	103%	106%	92.3%	100%	94.8%	103%	97.8%	98.3%	101%
